The full list was thinned out, with hits kept by preference.
CHX counter = Cycloheximide Counterscreen for Small Molecule Inhibitors of Shiga Toxin; cell reporter, cycloheximide protein synthesis inhibition counterscreen; max response, %; 12% of 300,000 active; AID 2314, 2010; in the data active = max response mostly above about 13%, no sharp cut-off; inactive = mostly below about 14%; note: read at 38.3 µM for the half of the compounds with a filed dose; 0% is about no effect
Sm TGR inh = qHTS Assay for the Inhibitors of Schistosoma Mansoni Peroxiredoxins. 3% of 360,000 active. purified TGR, DTNB reduction, TNB absorbance 405 nm. Potency, µM (doses to about 114 µM), for inactives: at the top dose activity change, negative = inhibition, usual class: inhibitors; note: potency is the fitted concentration of half-maximal effect; % is set by controls: 0 for no effect and ±100 for the full control effect; nearly all actives have a fitted effect of over 60% in size
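Kinetic colorimetric format: TGR-catalysed, NADPH-driven DTNB reduction monitored via TNB absorbance. Enzyme dispensed at 20 nM; compound exposure 15 min at room temperature before reaction start.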
Shiga toxin inh = A qHTS for Small Molecule Inhibitors of Shiga Toxin; inhibition, % at 38.7 µM; 9.2% of 290,000 active; Vero cells, Shiga toxin protein synthesis inhibition reporter; in the data active = inhibition mostly above about 28%, no sharp cut-off; inactive = mostly below about 43%; note: 0% is about no effect
LmPK inhibitor = qHTS Assay for Inhibitors of Leishmania Mexicana Pyruvate Kinase (LmPK); Potency, µM (doses to about 57.5 µM), for inactives: top-dose activity change, negative = inhibition, most hits filed as inhibitors; 0.37% of 290,000 active; Q27686; purified LmPK, Kinase-Glo ATP luminescence, 1 h; AID 1721, 2009; note: potency is the fitted concentration of half-maximal effect; % is set by controls: 0 for no effect and ±100 for the full control effect
Target sequence (Q27686 whole entry, looked up): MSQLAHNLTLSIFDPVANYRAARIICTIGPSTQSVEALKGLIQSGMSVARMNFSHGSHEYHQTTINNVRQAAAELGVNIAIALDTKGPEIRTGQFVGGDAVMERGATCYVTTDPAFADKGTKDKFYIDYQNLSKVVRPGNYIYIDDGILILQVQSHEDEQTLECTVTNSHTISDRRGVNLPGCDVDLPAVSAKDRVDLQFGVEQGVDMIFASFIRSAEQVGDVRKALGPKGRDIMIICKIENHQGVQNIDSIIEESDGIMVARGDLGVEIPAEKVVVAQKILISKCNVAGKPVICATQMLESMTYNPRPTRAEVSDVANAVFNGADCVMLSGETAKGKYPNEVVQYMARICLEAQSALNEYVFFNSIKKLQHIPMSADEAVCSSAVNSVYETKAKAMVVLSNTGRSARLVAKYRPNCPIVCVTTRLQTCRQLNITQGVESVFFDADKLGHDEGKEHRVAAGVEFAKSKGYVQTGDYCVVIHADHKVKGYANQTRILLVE
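qHTS format; LmPK 0.1 nM; substrates PEP 0.5 mM and ADP 0.1 mM. One-hour room-temperature incubation, then coupled luciferase luminescence; 0.5 nM enzyme wells mark activation.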
TbPYK inhibitor = qHTS of Trypanosoma Brucei Inhibitors; pyruvate kinase (Trypanosoma brucei), Q57TT1; TbPYK enzyme, Kinase-Glo Plus ATP luminescence, 45 min; Potency, µM (doses to about 76.8 µM), without a hit: at the top dose activity, negative = inhibition, hits mostly inhibitors; 0.12% of 410,000 active; AID 624173, 2012; note: potency is the fitted concentration of half-maximal effect; % is set by controls: 0 for no effect and ±100 for the full control effect; nearly all actives have a fitted effect of over 50% in size
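TbPYK + substrate in 50 mM TEA pH 7.2, 100 mM KCl, 10 mM MgCl2, 0.05% BSA, 0.01% Tween-20; cpd pinned; ADP 130 uM final; 45 min RT; Kinase-Glo Plus 10 min; luminescence endpoint.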
Giardia FBPA inh = qHTS Assay for Inhibitors of Fructose-1,6-bisphosphate Aldolase from Giardia Lamblia; A8B2U2; purified Giardia FBPA; Potency, µM (top dose mostly 59.6 µM), inactives show top-dose activity, negative = inhibition, most hits filed as inhibitors; 0.71% of 290,000 active; note: potency is the fitted concentration of half-maximal effect; % is set by controls: 0 for no effect and ±100 for the full control effect; nearly all actives have a fitted effect of over 55% in size
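40 nM FBPA preincubated 10 min at RT with compound (up to 57.5 uM final), then substrate plus GAPDH/TPI/NAD/arsenate coupling and diaphorase/resazurin added. Fluorescence read after 20 min at RT, 525/598 nm.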
Active calls of the source: *; u = inconclusive; x = no result given; [ ] = dose if it differs, or a comment. Unless noted, calls come from the whole dose curve; as a rule, active = well fitted curve in the direction sought with a large enough effect; inconclusive = small, poorly fitted or top-dose-only effect, or another doubt; inactive = no such curve, though single readings can be large; an effect the other way counts as inactive or inconclusive.

SMILES | CHX counter | Sm TGR inh | Shiga toxin inh | LmPK inhibitor | TbPYK inhibitor | Giardia FBPA inh
COc1ccc(C(C(=O)NCC2CCCO2)N(C(=O)Cn2nnc3ccccc32)c2ccc(NC(C)=O)cc2)cc1 (configuration not stated) | -5 | 0% | 14 | 0% | 0% | x
Cc1nc(NC(=O)C2CC2)sc1C(=O)Nc1ccccc1Cl | 33* | 3% | 19 | -6% | 0% | -6%
O=C(NCCCn1ccnc1)c1cc(-c2cccc(O)c2)on1 | 31* | -11% | 74* | 3% | -3% | -2%
Cc1cccc(C)c1Nc1nn2c(=O)c3cc4c(cc3nc2s1)OCO4 | x | -1% | x | x | -1% | x
CCN1CCN(C2CC(=O)NC2=O)CC1 (configuration not stated) | 6 | -3% | -10 | -3% | x | -17%
COc1ccc(/C=C/C(=O)NC2CCCCC2C)cc1 (configuration not stated) | 12 | 6% | x | 3% | -3% | -4%
Cc1ccc(NC(=O)C2CCCN(S(=O)(=O)c3cccc4nsnc34)C2)c(C)c1 (configuration not stated) | x | 9% | x | x | -1% | x
C/C(=N\NC(=O)c1cccc(F)c1)c1ccc(Br)s1 | 39* | -1% | 24 | 1% | -16% | 4%
CN1CCN(S(=O)(=O)c2cccc(C#N)c2)C(c2ccccc2)C1 (configuration not stated) | x | -3% | x | x | 0% | x
Fc1ccc(OCc2nnc(-c3ccccc3Br)o2)c(Cl)c1 | 15* | -3% | 109* | 0% | 1% | -1%
COc1cc(CN(C(=O)c2ccccc2F)C2CCS(=O)(=O)C2)cc(OC)c1OC (configuration not stated) | x | 6% | x | x | 0% | x
Cc1ccc(Sc2ccc(/C=C3/C(=O)NN(c4ccccc4)C3=O)o2)cc1 | -1 | -34% | -3 | -5% | 0% | 2%
Cc1ccccc1Nc1nc(N)nc(CSc2ccc(F)cc2)n1 | 48* | -8% | 112* | 7% | 4% | -20%
Clc1cc2c(nn1)Nc1ccccc1S2 | 11* | -2% | 39 | 5% | 2% | 4%
Cc1ccc(NC(=O)c2cc(C(=O)Nc3ccc(C)cc3)n(C)n2)cc1 | x | x | x | x | -3% | x
O=C(NCc1ccco1)c1cc(-c2cccc(Cl)c2)on1 | 33* | 4% | 38* | 4% | -2% | 12%
COc1cc(-c2cc(C(=O)Nc3cccc(C(C)=O)c3)c3ccccc3n2)cc(OC)c1OC | 18* | -2% | 6 | -3% | -4% | x
COc1cc(OC)c2c(c1C(CCN1CCCC1)c1ccc(N(C)C)cc1)OC(=O)CC2c1ccc(N(C)C)cc1 (configuration not stated) | 8 | x | 26 | x | x | -6%
Cc1nc(C)c(C(=O)C2=C(O)C(=O)N(CCN(C)C)C2c2ccco2)s1 (configuration not stated) | -1 | -19% | -19 | 0% | 0% | -6%
CCOc1cc(CNc2ccc(O)cc2)cc(Cl)c1OCc1ccccc1 | x | -19% | x | x | -16% | x
COCc1cc(OC)nc(-c2csc(C)n2)n1 | 0 | 19% | 7 | 4% | 4% | -18%
CO[C@@H]1C[C@H](O[C@H]2[C@@H](C)[C@H](O[C@@H]3O[C@@H](C)C[C@@H](N(C)C)[C@@H]3OC(C)=O)[C@H](C)C[C@]3(CO3)C(=O)[C@H](C)[C@H](OC(C)=O)[C@H](C)[C@H](C)OC(=O)[C@@H]2C)O[C@H](C)[C@@H]1OC(C)=O | x | x | x | x | -6%[33.2 µM] | -1%[21.7 µM]
COc1ccccc1S(=O)(=O)N(C)C[C@@H]1OCc2cn(nn2)CCCC(=O)N([C@H](C)CO)C[C@H]1C | x | x | x | x | 4% | x
N#C/C(=C\Nc1ccc2c(c1)OCCO2)c1nc(-c2ccccc2)cs1 | -3 | -9% | -7 | 3% | 3% | 5%
CCOC(=O)C1=CN(CC2CCCCC2)CCC1=O | x | x | x | x | -3% | x
O=C1C(=O)c2ccccc2C(O)=C1c1cccc([N+](=O)[O-])c1 | 23* | 9% | 50 | -17% | -3% | u
Cc1ccc([N+](=O)[O-])cc1-c1ccc(/C=C(\C#N)c2[nH]nc(N)c2C#N)o1 | 20* | -9% | 28 | 0% | -6% | -1%

Assay outcomes: PubChem BioAssay, National Center for Advancing Translational Sciences (NCATS)
